Screening results as filed in PubChem.
This excerpt belongs to a sample that is enriched for hits.
Measles inh: inhibitors of measles virus growth in infected cells; infected Vero cells, GFP fluorescence, 64 h; stronger effect = lower value; z-score (no concentration beside the values); AID 745; actives 0.1% (n = 33,000); in the data active = z-score below about -3
* hit, by the source's call.

How did COc1ccc(CCNC(=O)C(=O)Nc2ccccc2)cc1OC do in these assays?
Measles inh: -0.15

How did COc1cc(C2C3=C(CCCC3=O)Nc3nc(SCc4ccccc4F)nn32)cc(OC)c1OC (stereo not drawn) do in these assays?
Measles inh: -0.82

Results for O=C(COC(=O)c1ccc2c(c1)C(=O)N(c1ccc([N+](=O)[O-])cc1)C2=O)c1ccccc1 ?
Measles inh: 0.42

How did CCSc1nnc2c(n1)OC(c1cccnc1)N(C(C)=O)c1ccccc1-2 (stereo not drawn) do in these assays?
Measles inh: 0.42

What do the screens show for `O=C(Cc1ccccc1)Oc1ccc(N2C(=O)C3C4CCC(C4)C3C2=O)cc1` (stereo not drawn)?
Measles inh: -6.4*

How did Cc1ccc(Cl)cc1NC(=O)c1cc(-c2cccs2)nc2ccccc12 do in these assays?
Measles inh: -3*

How did COCCCNC(=O)c1ccc2c(=O)n(CCOC)c(=O)[nH]c2c1 do in these assays?
Measles inh: 0.63

How did Cc1ccc(CNC(=O)CSc2nc3ccsc3c(=O)n2Cc2ccccc2F)cc1 do in these assays?
Measles inh: -3.9*

How did CCCCN(CCCC)S(=O)(=O)c1cc(Br)cc2c1N(C(C)=O)CC2 do in these assays?
Measles inh: -0.06

What do the screens show for `COc1cc(C(=O)N2CCc3ccccc32)c([N+](=O)[O-])cc1OC`?
Measles inh: 0.48

Results for CCOc1ccccc1C1C(C(=O)N(CC)CC)=C(C)Nc2nc3ccccc3n21 (stereo not drawn) ?
Measles inh: -0.41

What do the screens show for `Fc1ccc2c(c1)CN(c1ccccc1F)CO2`?
Measles inh: -0.35

What do the screens show for `Cc1cccc(C(=O)Nc2sc3c(c2C(=O)NCc2ccco2)CCCC3)c1`?
Measles inh: -0.65

Results for O=C(COC(=O)c1ccc2c(c1)C(=O)N(c1ccccc1Cl)C2=O)c1cccc([N+](=O)[O-])c1 ?
Measles inh: 0.75

What do the screens show for `COC(=O)c1c(NC(=O)c2ccc(C)c([N+](=O)[O-])c2)sc2c1CCC2`?
Measles inh: 1.6

How did CCOc1ccccc1C(=O)N1CCN(c2ccccc2OCC)CC1 do in these assays?
Measles inh: -0.87

How did CC(=O)Oc1cccc2cccnc12 do in these assays?
Measles inh: -0.4

Results for CC(=O)N1CCc2cc(S(=O)(=O)N3CCN(C4CCCCC4)CC3)ccc21 ?
Measles inh: -0.32
